Screening results (PubChem)
D1 ag: Allosteric Agonists of the Human D1 Dopamine Receptor: qHTS; D(1A) dopamine receptor (Homo sapiens), P21728; HEK293 T-REx D1 cells, calcium flux, agonist mode; activation, % at 2 µM; actives 1% (n = 360,000); AID 504660, 2011; further: 0% is about no effect
Target sequence (P21728 whole entry, looked up): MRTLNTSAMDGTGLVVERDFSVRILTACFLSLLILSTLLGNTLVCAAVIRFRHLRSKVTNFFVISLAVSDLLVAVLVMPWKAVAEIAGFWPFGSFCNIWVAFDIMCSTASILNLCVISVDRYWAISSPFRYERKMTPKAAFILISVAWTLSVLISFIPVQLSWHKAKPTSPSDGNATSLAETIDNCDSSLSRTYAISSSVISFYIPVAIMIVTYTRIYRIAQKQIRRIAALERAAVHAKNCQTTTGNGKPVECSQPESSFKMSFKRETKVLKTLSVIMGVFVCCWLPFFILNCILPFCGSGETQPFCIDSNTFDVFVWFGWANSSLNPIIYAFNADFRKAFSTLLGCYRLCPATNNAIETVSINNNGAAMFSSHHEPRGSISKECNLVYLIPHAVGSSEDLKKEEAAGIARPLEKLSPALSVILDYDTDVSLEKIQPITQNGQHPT
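Tetracycline-induced HEK293 TREx D1 cells, force-coupled to calcium signalling, were dye-loaded with a no-wash calcium kit. Compound was pin-added after a 10 s baseline. Fluorescence was read kinetically at 1 cycle/s for 180 s, with calcium rises flagged as agonism.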
D1 antagonist: Antagonist of Human D 1 Dopamine Receptor: qHTS. actives 3.2% (n = 360,000). D(1A) dopamine receptor (Homo sapiens), P21728. activity change, negative = inhibition, % at 10 µM. HEK293 TREx D1 cells, calcium flux, dopamine EC80; stronger effect = lower value; in the data active means activity change below about -30%; further: on the % scale 0 is the no-effect control and ±100 the full control effect
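After overnight tetracycline induction at 30 C, force-coupled D1 HEK293 cells took up a no-wash calcium dye at room temperature. Compounds were added and monitored 180 s, and the response to EC80 dopamine was then recorded.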
TRHR agonist: qHTS for Small Molecule Agonists and Allosteric Enhancers of Human TRH Receptor: Primary Screen for Agonists. activation, % at 2 µM. TRHR cells, calcium flux fluo-8, FDSS agonist mode. AID 493084, 2011. actives 0.18% (n = 360,000). Thyrotropin-releasing hormone receptor (Homo sapiens), P34981; further: 0% is about no effect
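In this calcium-flux screen, cells bearing human TRHR are dye-loaded with fluo-8, baselined for 10 cycles, then exposed to library compounds; positive kinetic calcium responses during the agonist phase mark hits, with TRH as control.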
TRHR enhancer: qHTS for Small Molecule Agonists and Allosteric Enhancers of Human TRH Receptor: Primary Screen for Enhancers; Thyrotropin-releasing hormone receptor (Homo sapiens), P34981; TRHR cells, fluo-8 calcium fluorescence, EC20 TRH enhancement; enhancement, % at 2 µM; actives 0.66% (n = 360,000); in the data active means enhancement above about 30%; further: 0% is about no effect
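TRHR-expressing cells loaded with fluo-8 calcium dye were read kinetically (ex 480/em 530) during compound addition, then stimulated with an EC20 of TRH (10 nM final). Enhancement of the Gq-mediated intracellular calcium response was scored.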
D1 potentiator: Potentiators of Human D1 Dopamine Receptor: qHTS | D(1A) dopamine receptor (Homo sapiens), P21728 | HEK293 TREx D1 cells, calcium flux, dopamine EC20 potentiation | potentiation, % at 10 µM | actives 0.036% (n = 360,000) | AID 504651, 2011; in the data active means potentiation above about 30%; further: 0% is about no effect
Numbers without * were called inactive; nt = not tested or not shown; ! = not active in a repeat. A selection: hits, their analogues and other compounds. The true share with any hit is near 4.7%. Unless noted, no stated cut-off is given here; in the data, active means activation above about 30%; inactive means the rest.

SMILES	D1 ag	D1 antagonist	TRHR agonist	TRHR enhancer	D1 potentiator
CCOc1ccc(N2CC(C(=O)Nc3ccccc3N3CCOCC3)CC2=O)cc1 (stereo unspecified)	5	-30*	-1	0	-1
O=C(CCc1ccccc1)Nc1ccc(F)c([N+](=O)[O-])c1	10	-18	-1	-4	-3
Cc1ccc(S(=O)(=O)NCC2CCC(C(=O)NCCc3ccc(Cl)cc3)CC2)cc1 (stereo unspecified)	3	-14	0	2	-5
COc1ccc(OCCCC(=O)Nc2cccc(SC)c2)cc1	2	-73*	0	9	8
O=C(Nc1cccc(Cl)c1)NC1CC2CCC(C1)N2Cc1ccco1 (stereo unspecified)	19	-41*	0	-7	-7
Clc1ccc(CN2CCN(c3ncccn3)CC2)c(Cl)c1	7	-37*	-1	-4	-4
Cn1nnnc1Sc1ncnc2scc(-c3ccc4c(=O)ccoc4c3)c12	1	22	0	1	8
CC(OC(=O)c1cnccn1)C(=O)Nc1nc(-c2cccc([N+](=O)[O-])c2)cs1 (stereo unspecified)	7	-32*	-1	-6	-6
CC(C)CCNC(=O)c1cccc(Nc2nc3ccccc3n3nnnc23)c1	0	5	-1	-1	-3
N#Cc1cc(N)ccc1Sc1ccc(Cl)cc1	1	-32*	-1	-5	-9
O=C1COc2ccc(C(=O)COC(=O)CCSc3ccccc3)cc2N1	11	-31*	-1	-9	-3
Cc1cccc(NC(=O)N2CCN3CCCCC3C2)c1C (stereo unspecified)	-1	13	0	1	-1
COc1ccccc1CNC(=O)c1ccc(C)s1	-1	-46*	-2	-1	-5
COc1cc(C2NC(=O)c3c(sc4c3CCN(C)C4)N2)ccc1OC(=O)c1ccccc1 (stereo unspecified)	38*	1	22	-6	4
CCOC(=O)c1ccc(NC(=S)N(CCCN2CCCC(C)C2)Cc2ccco2)cc1 (stereo unspecified)	26	-39*	2	-9	-5
O=C(COc1ccccc1)Nc1ccc(NC(=O)c2ccco2)cc1	4	-73*	0	-4	-3
CCc1cn(C2CC(O)C(CO)O2)c(=O)[nH]c1=O (stereo unspecified)	2	-35*	-1	1	-4
Cc1cc2c(s1)c1cnn(Cc3c(F)ccc(F)c3Cl)c(=O)c1n2C	7	5	1	2	5
COC(=O)c1ccccc1NC(=O)CCS(=O)(=O)c1nc(-c2ccc3c(c2)OCO3)cc(C(F)(F)F)n1	3	6	0	-1	0
O=[N+]([O-])c1cccc(-c2ccc(/C=N/Nc3nc(N4CCCCC4)nc(N4CCCCC4)n3)o2)c1	5	3	-1	-2	1
CCS(=O)(=O)c1ncc(Cl)c(C(=O)Nc2ccc(S(=O)(=O)N(C)c3ccccc3)cc2)n1	2	-61*!	1	-11	-18
c1ccc2c(C[C@@H]3CNCCN3CC3CCCCC3)cccc2c1	116*	3	-1	11	4
CN(C)c1ccc(C(CNC(=O)c2ccc(C(C)(C)C)cc2)N2CCOCC2)cc1 (stereo unspecified)	0	14	-1	2	0
Cc1ccc(NC(=O)Cn2cnc3cc([N+](=O)[O-])ccc3c2=O)c(Cl)c1	38*	-20	-1	10	-10
CC(NC(=O)c1ccc(Br)cc1Br)c1ccccc1 (stereo unspecified)	10	0	-2	10	1
SMILES	D1 ag	D1 antagonist	TRHR agonist	TRHR enhancer	D1 potentiator
CCOc1ccc(-c2ccc(NS(=O)(=O)c3cc(C)c(C)cc3C)cc2)nn1	3	16	0	3	-2
COC(=O)CSc1nc2ccc(C)cc2[nH]1	3	-36*	-1	-4	-10
COc1ccc(NC2=CC(=O)CC(c3ccccc3)C2)c(OC)c1 (stereo unspecified)	1	24	0	2	-5
CC1C(c2ccccc2)N(C)C(c2ccccc2)C(C)C1(O)C#Cc1ccccc1 (stereo unspecified)	11	-1	1	39*	-4
Cc1nn(-c2ccccc2)c(Cl)c1C(=O)OC(C)C(=O)Nc1ccc2c(c1)OCO2 (stereo unspecified)	0	-71*	-1	1	7
O=C(NCc1cccs1)C1CCCN1C(=O)Nc1ccccc1[N+](=O)[O-] (stereo unspecified)	1	9	0	-4	-4
Oc1c(C=Nc2ccc(Cl)cn2)sc2ccccc12	26	-9	11	-2	0
COCCCNC(=O)/C(C#N)=C/c1ccc(F)cc1	5	-4	5	3	-1
COC(=O)c1ccc(NC(=O)CSc2ccc(-c3sc(-c4ccccc4)nc3C)nn2)cc1	0	-46*	0	1	-6
CCOc1ccccc1NC(=O)CSC1=Nc2ccccc2C2=NC(CC(=O)NC3CCCCC3)C(=O)N12 (stereo unspecified)	-1	9	-1	-7	2
O=C(c1ccc(Br)cc1)N1CCN(Cc2ccccc2)CC1	1	-57*	0	4	-30
C[C@H]1CN(S(=O)(=O)c2ccc3c(c2)OCCO3)CCN1S(=O)(=O)c1c(F)cccc1F	1	-13	-1	39*	-2
COc1ccccc1OCCNC1CCCC1	2	-6	0	5	-8
O=C(c1ccco1)N1N=C(C2CCCCC2)CC1(O)C(F)(F)F (stereo unspecified)	2	-38*	0	-5	-5
COc1ccc(N2C(=O)NC(NS(=O)(=O)c3ccc(NC(C)=O)cc3)(C(F)(F)F)C2=O)cc1 (stereo unspecified)	-2	-51*!	0	-2	-9
CC(C)CNC(=O)CN1C(=O)NC2(CCCc3ccccc32)C1=O (stereo unspecified)	3	-16	-1	31*	-6
COc1ccc(OCCCC(=O)N2CCCc3ccccc32)cc1	4	-34*	-1	-4	-8
O=C(Oc1ccc(Cl)cc1)c1ccc(COC(=O)c2cnccn2)cc1	7	-31*	0	-3	7
COc1ccc(CNS(=O)(=O)c2ccc(F)c(C(=O)Nc3ccccc3OC)c2)cc1	3	-37*	-1	-4	-7
CN(C(=O)CSc1nc2ccccc2[nH]1)c1ccc(F)cc1	0	-38*	0	-1	-7
C/C(=N/Nc1ccc([N+](=O)[O-])cc1)c1ccc(C)cc1C	5	-18	2	-5	1
